AmpC no deterg = qHTS Inhibitors of AmpC Beta-Lactamase (assay without detergent); P00811; AmpC nitrocefin hydrolysis, absorbance 480 nm, 0.0001% Triton; Potency, µM (titrated, usually from 57.1 µM), for the others: top-dose activity change, negative = inhibition, actives largely listed as inhibitors; actives 0.52% (n = 330,000); AID 485341, 2010;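 further: plate controls were no compound for no effect and no enzyme for full effect; nearly all actives have a fitted effect of over 20% in size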
Target sequence (P00811 whole entry, looked up): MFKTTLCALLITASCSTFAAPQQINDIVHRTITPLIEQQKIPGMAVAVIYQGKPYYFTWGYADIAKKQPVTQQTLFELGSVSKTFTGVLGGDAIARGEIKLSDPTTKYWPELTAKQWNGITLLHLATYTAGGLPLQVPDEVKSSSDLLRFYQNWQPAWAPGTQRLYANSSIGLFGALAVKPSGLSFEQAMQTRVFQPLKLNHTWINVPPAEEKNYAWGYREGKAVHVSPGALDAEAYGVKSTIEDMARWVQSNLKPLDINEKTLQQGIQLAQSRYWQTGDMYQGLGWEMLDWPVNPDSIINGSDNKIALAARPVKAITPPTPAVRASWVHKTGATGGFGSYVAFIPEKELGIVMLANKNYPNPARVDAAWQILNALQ
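AmpC (5.3 nM in the dispensed reagent) in 20 mM phosphate pH 7.0 with 0.01% (detergent screen) or 0.0001% Triton X-100 was preincubated with compounds for 15 min at room temperature. Nitrocefin was then added from an 800 uM solution, and hydrolysis was followed at 480 nm.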
AMA1 RON2 block = qHTS for Inhibitors of AMA1-RON; Towards Development of Antimalarial Drug Lead: Primary Screen; Plasmodium falciparum AMA1 (3D7) - RON2 peptide interaction; AlphaScreen AMA1-biotinylated RON2 peptide binding; Potency, µM (highest dose often 58.2 µM), for inactives: at the highest dose activity change, negative = inhibition, actives largely listed as inhibitors; actives 0.2% (n = 360,000); AID 720542, 2013;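 further: 0% = vehicle wells and -100% = peptide control; nearly all actives have a fitted effect of over 45% in size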
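AMA1 (3D7) with his tag at 25 nM final met compounds first, then biotinylated RON2 peptide at 25 nM; detection used donor plus acceptor beads, 10 µg/mL apiece, read by AlphaScreen after 30 min at room temperature.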
RE007 growth inh = qHTS Assay for Inhibitors of the HIV-1 protein Vpr. S. pombe RE007 Vpr strain, BacTiter-Glo ATP luminescence, 24 h. Potency, µM (series often up to 92.2 µM), for inactives: at the highest dose activity change, negative = less growth, usual class: inhibitors. actives 0.21% (n = 360,000); active means well fitted falling curve with a large enough effect; inconclusive means small, poorly fitted or top-dose-only effect; inactive means no such curve, though single readings can be large or run the other way; further: nearly all actives have a fitted effect of over 50% in size
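Fission yeast RE007 carrying one integrated HIV-1 vpr copy, seeded at OD 0.01 in PMG+AL medium with 23 nL pinned compound. Grown 24 h at 30 degrees; viability read by BacTiter-Glo luminescence after 5 min.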
AmpC inh detg = qHTS Inhibitors of AmpC Beta-Lactamase (assay with detergent); AmpC hydrolysis of nitrocefin, absorbance 480 nm, 0.01% Triton; AID 485294, 2010; Potency, µM (highest dose often 114 µM), for inactives: at the top dose activity change, negative = inhibition, hits mostly inhibitors; actives 0.041% (n = 370,000);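 further: 0% = no-compound wells and -100% = no-enzyme wells; nearly all actives have a fitted effect of over 25% in size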
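AmpC (5.3 nM in the dispensed reagent) in 20 mM phosphate pH 7.0 with 0.01% (detergent screen) or 0.0001% Triton X-100 was preincubated with compounds for 15 min at room temperature. Nitrocefin was then added from an 800 uM solution, and hydrolysis was followed at 480 nm.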
Sm TGR inh = qHTS Assay for the Inhibitors of Schistosoma Mansoni Peroxiredoxins. purified TGR, DTNB reduction, TNB absorbance 405 nm. Potency, µM (doses to about 114 µM), without a hit: at the top dose activity change, negative = inhibition, usual class: inhibitors. actives 3% (n = 360,000). AID 485364, 2010; further: nearly all actives have a fitted effect of over 60% in size
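Kinetic colorimetric format: TGR-catalysed, NADPH-driven DTNB reduction monitored via TNB absorbance. Enzyme dispensed at 20 nM; compound exposure 15 min at room temperature before reaction start.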
The depositor's hits bear a star; [ ] = another dose, or the depositor's remark. In the library only some 3.2% were active in any assay of this set; here they are far more common. Unless noted, the call rests on the fitted dose curve; in most records, active means well fitted curve in the direction sought with a large enough effect; inconclusive means small, poorly fitted or top-dose-only effect, or another doubt; inactive means no such curve, though single readings can be large; an effect the other way counts as inactive or inconclusive. Unless noted, on the % scale 0 is the no-effect control and ±100 the full control effect; potency means the concentration at half of the fitted maximal effect.

Screening Cc1ccc(-c2nc(CS(=O)CC(=O)N3CCN(c4cccc(Cl)c4)CC3)c(C)o2)cc1 (centres undefined) returned AmpC inh detg -6% and Sm TGR inh inconclusive.
For COc1ccc(NC(=O)c2ccc(=O)oc2)cc1 the results were AmpC no deterg -16%, AMA1 RON2 block 6%, RE007 growth inh 4%, AmpC inh detg -10% and Sm TGR inh 45µM*.
Screening O=S(=O)(c1ccc(NC(=S)Nc2ccc(OC(F)F)cc2)cc1)N1CCOCC1 returned AmpC no deterg -18%, AMA1 RON2 block 19%, RE007 growth inh 0%, AmpC inh detg -9% and Sm TGR inh 45µM*.
For Cc1ccc(S(=O)(=O)NCCc2cn3ccsc3n2)c(C)c1 the results were AmpC inh detg 4% and Sm TGR inh -7%.
O=C(COCc1cc(-c2cccs2)on1)NCc1ccc(F)cc1 was read as AmpC inh detg 11% and Sm TGR inh 2%.
`O=C(CN1CCN(Cc2ccccc2)CC1)N/N=C\C=C/c1ccco1` gave AmpC no deterg -14%, AMA1 RON2 block 43%, RE007 growth inh 8%, AmpC inh detg -8% and Sm TGR inh inconclusive.
`COc1ccc2c(c1)CC/C(=C\c1ccc(C)o1)C2=O` gave AmpC no deterg -40%, AMA1 RON2 block inconclusive, RE007 growth inh 17%, AmpC inh detg 3% and Sm TGR inh 22µM*.
`Cc1ccc(CCNC(=O)CCCn2c(=O)c3ccccc3n(Cc3ccccc3C)c2=O)cc1` gave AmpC inh detg 12% and Sm TGR inh -2%.
For COc1ccc(CCNC(=O)CSc2nnc(-c3ccco3)c(-c3ccco3)n2)cc1OC the results were AmpC no deterg -11%, AmpC inh detg inconclusive and Sm TGR inh 2.2µM*.
For Cc1ccc2oc(-c3cccc(N)c3)nc2c1 the results were AmpC no deterg 14%, AMA1 RON2 block -24%, RE007 growth inh 32µM*, AmpC inh detg 1% and Sm TGR inh -2%.
Screening CCOc1ccc2nc(NC(=O)c3cc(=O)c4ccc(C)cc4o3)sc2c1 returned AmpC inh detg -5% and Sm TGR inh 9%.
`CC1CCCN(C(=O)CCS(=O)(=O)c2ccc3c(c2)n(C)c(=O)c(=O)n3C)C1` (centres undefined) gave AmpC no deterg -6%, AMA1 RON2 block 2%, RE007 growth inh 3%, AmpC inh detg 10% and Sm TGR inh 1%.
`O=C(C#Cc1ccccc1)c1ccc([N+](=O)[O-])cc1` gave AmpC no deterg -17%, AMA1 RON2 block -24%, RE007 growth inh -26%, AmpC inh detg inconclusive and Sm TGR inh 0.32µM*.
O=C(c1ccccc1)N1CCC2(CC1)OCCO2 was read as AmpC no deterg -9%, AMA1 RON2 block -27%, RE007 growth inh 3%, AmpC inh detg -4% and Sm TGR inh -1%.
For C=C1c2cccc(O)c2C(O)=C2C(=O)[C@]3(O)C(O)=C(C(N)=O)C(=O)[C@@H](N(C)C)[C@@H]3[C@@H](O)[C@H]12 the results were AmpC no deterg -32%, AMA1 RON2 block 3.2µM*, RE007 growth inh -5%, AmpC inh detg inconclusive and Sm TGR inh 35µM*.
For C/C=C/C=C/C(=O)Nc1nccs1 the results were AmpC no deterg -6%, AMA1 RON2 block -1%, RE007 growth inh -7%, AmpC inh detg -6% and Sm TGR inh 35µM*.
For Cc1cc(/C=C2\C(=O)NC(=O)N(c3ccc(Cl)cc3)C2=O)c(C)n1C the results were AmpC no deterg -27%, AMA1 RON2 block 13%, RE007 growth inh -1% and AmpC inh detg 2%.
For Cc1[nH]c2ccccc2c1C(c1ccncc1)N1CCN(c2ccccn2)CC1 (centres undefined) the results were AmpC no deterg 47%, AMA1 RON2 block -22%, RE007 growth inh -1%, AmpC inh detg -3% and Sm TGR inh 1µM*.
For O=C(c1ccco1)N1CCN(S(=O)(=O)c2ccc(Br)s2)CC1 the results were AmpC no deterg -18%, AMA1 RON2 block 5%, RE007 growth inh -1%, AmpC inh detg -11% and Sm TGR inh 11µM*.
Screening Cn1cnc([N+](=O)[O-])c1Oc1cccc(O)c1 returned AmpC no deterg -21%, AMA1 RON2 block -4%, RE007 growth inh -16%, AmpC inh detg 1% and Sm TGR inh 32µM*.
`COc1ccc(C(C)=O)cc1COC(=O)c1ccc2ccccc2n1` gave AmpC no deterg -18%[11.4 µM], AMA1 RON2 block 14%, RE007 growth inh -9%, AmpC inh detg -8% and Sm TGR inh 25µM*.
For COCCn1c(C)cc(O)c(C(c2ccc(F)cc2)N2CCC(C)CC2)c1=O (centres undefined) the results were AmpC inh detg 19% and Sm TGR inh 10µM*.
COc1ccc(CCNCCN2CCOCC2)cc1 was read as AmpC no deterg -17%, AMA1 RON2 block 14µM*, RE007 growth inh 7%, AmpC inh detg -3% and Sm TGR inh 20%.
Screening O=C(Nc1nc2n(n1)C(c1ccccc1)C=C(c1ccccc1)N2)c1ccccc1 (centres undefined) returned AmpC inh detg -8% and Sm TGR inh 6.3µM*.
For CC(C)CCNC(=O)c1cc(-c2cccnc2)nc2ccc(S(=O)(=O)N3CCC(C)CC3)cc12 the results were AmpC inh detg 3% and Sm TGR inh 10%.
COc1cccc(N2C(=O)NC(=O)/C(=C/c3ccc4c5c(cccc35)CC4)C2=O)c1 was read as AmpC no deterg -28%, AmpC inh detg inconclusive and Sm TGR inh 25µM*.
`O=C(NCc1cccc(F)c1)c1ccc2nc(CCc3ccccc3)oc2c1` gave AmpC inh detg 0% and Sm TGR inh 4%.
COc1ccc(C)cc1NC(=O)COC(=O)c1ccc([N+](=O)[O-])o1 was read as AmpC no deterg -19%, AMA1 RON2 block 6%, RE007 growth inh 8%, AmpC inh detg 0% and Sm TGR inh 0%.
COc1ccc(-c2nn3c(-c4ccc(C)cc4)nnc3c3ccccc23)cc1 was read as AmpC inh detg 24% and Sm TGR inh -5%.

High-throughput results from PubChem BioAssay.
